TIM10 inh: growth inhibitors of TIM10 yeast strain; S. cerevisiae TIM10 strain growth, BacTiter-Glo luminescence, 24 h; inhibition, % at 10 µM; 330,000 compounds, 1.4% hits;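 active = inhibition of 40% or more at the single tested concentration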;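 note: wild-type TIM10 isogenic control strain grown at permissive 25 °C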
PfHsp90 yeast 2: reduces growth (ATP signal) of yeast expressing P. falciparum Hsp90; S. cerevisiae expressing PfHsp90, BacTiter-Glo ATP, 48 h; yeast lacking PDR1 and PDR3 efflux regulators; inhibition, % at 9.4 µM; 310,000 compounds, 0.32% hits; AID 504621;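 active = every replicate shows inhibition above about 80%, whatever the replicate mean, limit read from the data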
NALP3 yeast inh: inhibitors of NALP3 inflammasome in yeast. Yeast reconstituted NLRP3/ASC/caspase-1, beta-gal luminescence, 24 h. inhibition, % at 10 µM. 330,000 compounds, 0.39% hits;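 active = inhibition of 50% or more; inactive = inhibition below 50%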
tim10-1 inh: inhibits growth of tim10-1 mutant yeast | S. cerevisiae tim10-1 ts strain growth, BacTiter-Glo, 24 h | inhibition, % at 20 µM | 330,000 compounds, 2.2% hits;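 active = inhibition of at least 40%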;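 note: mutant grown at 25 °C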
tim23-1 inh: inhibits growth of tim23-1 mutant yeast. S. cerevisiae tim23-1 growth, BacTiter-Glo luminescence, 24 h. inhibition, % at 20 µM. 330,000 compounds, 1.3% hits. AID 463212;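 active = growth inhibition of the mutant yeast at or above 50%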;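 note: temperature-sensitive mutant grown at 25 °C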
tim10 confirm: confirmation of TIM10 yeast growth inhibitors; shares compounds with TIM10 inh; S. cerevisiae tim10 strain growth, BacTiter-Glo luminescence, 24 h; inhibition, % at 10 µM; 4,600 compounds, 63% hits;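 active = inhibition of yeast growth at or above a set limit in either of two replicates at 10 µM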; note: this counterscreen used the strain with wild-type TIM10
tim23-1 confirm: confirmation of tim23-1 mutant yeast growth inhibitors. inhibition, % at 20 µM. AID 463218. shares compounds with tim23-1 inh. 4,400 compounds, 83% hits. S. cerevisiae tim23-1 growth, BacTiter-Glo luminescence, 24 h;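 active = inhibition above about 39% in either of two replicate wells at 20 µM, limit read from the data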;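 note: temperature-sensitive tim23-1 mutant grown at 25 °C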
A number is an active result; – = inactive; · = not tested or not shown. An excerpt weighted towards active compounds, which were near 3.7% of everything screened.

SMILES | TIM10 inh | PfHsp90 yeast 2 | NALP3 yeast inh | tim10-1 inh | tim23-1 inh | tim10 confirm | tim23-1 confirm
O=C(Nc1ccc2oc(-c3ccccc3F)nc2c1)c1ccccc1F | 55 | – | – | – | 61 | 60 | 79
Cc1cc(NC(=O)c2cccc(Oc3ccccc3)c2)n[nH]1 | 61 | – | – | – | – | 66 | ·
COc1ccccc1C(=O)NC(=S)/C=C1/N(C)c2ccccc2C1(C)C | 44 | – | – | – | 51 | – | 42
CCC1CCCCN1C(=S)NC(=O)c1cc(Br)ccc1Cl (stereo not drawn) | 53 | – | – | – | 58 | 52 | 53
COc1cc2c(cc1OC)C(C)N(C(=O)C1=NN(c3cccc(C)c3)C(=O)CC1)CC2 (stereo not drawn) | – | – | – | – | – | · | ·
O=C(NCc1nnnn1-c1ccc(F)cc1)C1CC(=O)N(c2ccc(F)cc2)C1 (stereo not drawn) | – | – | – | – | – | · | ·
CCOc1ccc(/C=C2\CCc3ccccc3C2=O)cc1 | – | – | – | – | – | · | ·
COc1ccc(OC)c(NC(=O)C2CCN(S(=O)(=O)c3ccc4c(c3)OCCO4)CC2)c1 | – | · | – | – | – | · | ·
O=c1c(-c2ccc3c(c2)OCCO3)coc2cc(O)cc(O)c12 | 41 | – | – | – | 56 | 36 | 49
CCN(CC)c1ccc(/C=N/NC(=O)c2ccco2)c(O)c1 | 54 | – | – | – | 75 | 61 | 77
CN1C=CC(=O)[C@@H](OC(=O)Nc2ccc(Br)cc2)[C@H]1c1ccccc1Br | · | – | · | · | · | · | ·
O=C1C=C(c2ccc(F)c(Cl)c2)C[C@@H](c2ccc(F)cc2)C1 | – | – | – | – | – | · | ·
COCC(=O)Nc1cc(C(=O)Nc2ccccc2)ccc1Cl | 42 | · | – | – | 54 | 47 | 71
CC(=O)NC(=S)Nc1cccc([N+](=O)[O-])c1 | – | – | – | – | – | · | ·
O=C(NCC1CC1(Cl)Cl)Nc1ccc(Cl)c(Cl)c1 (stereo not drawn) | 48 | – | – | – | 80 | 45 | 71
CCN(CC)S(=O)(=O)c1ccc(N2CCCC2)c(NS(=O)(=O)c2ccccc2)c1 | – | – | – | – | – | · | ·
COC(=O)Cc1c(C)c2ccc(OCC(=O)N3CCC(C)CC3)c(C)c2oc1=O | – | – | – | – | – | · | ·
CC(C)c1ccc2c(c1)C1(NN=C(c3ccccc3)S1)C(=O)N2 (stereo not drawn) | 51 | – | – | – | 50 | 40 | 54
Cn1c(/C(C#N)=C/c2ccncc2)nc2ccccc21 | 46 | – | – | – | 68 | – | 63
C=CC[N+](C)(C)CCN1C(=O)C2C(c3ccccc3)C=CC(c3ccccc3)C2C1=O (stereo not drawn) | – | – | – | – | – | · | ·
COc1ccc2[nH]c(C)c(CCNC(=S)Nc3ccc(C)cc3)c2c1 | 40 | – | – | – | – | – | ·
O=C1CS/C(=N\c2ccccn2)N1C1CCCCC1 | – | – | – | – | – | · | ·
Cc1ccc(N=Cc2c(C)[nH]n(-c3ccccc3)c2=O)nc1 | – | – | – | – | – | · | ·
S=c1[nH]nc(COc2ccc(Cl)cc2)n1C1CCCCC1 | 40 | – | – | – | – | – | ·
Cc1ccsc1/C=N/NC(=O)c1ccc2c(c1)OCCO2 | 49 | – | – | – | 56 | 52 | 72
SMILES | TIM10 inh | PfHsp90 yeast 2 | NALP3 yeast inh | tim10-1 inh | tim23-1 inh | tim10 confirm | tim23-1 confirm
Fc1ccc(CN2CCN(c3ncnc4scc(-c5ccccc5)c34)CC2)cc1 | – | – | – | – | – | · | ·
CCN(CC)CCNC(=O)c1ccc2c(c1NCCO)C(=O)c1ccccc1C2=O | 43 | · | – | – | 70 | 48 | 60
O=C(NCCN1C(=O)S/C(=C\c2ccc(OC(F)F)cc2)C1=O)c1cnccn1 | – | – | – | – | – | · | ·
Cc1ccc(Nc2ncccc2C(N)=O)cc1[N+](=O)[O-] | 43 | – | – | – | 56 | 40 | 69
CSc1cccc(NC(=S)NC(=O)CCc2ccccc2)c1 | – | – | – | – | – | · | ·
CCC(=O)Nc1ccc(C(=O)c2ccccc2)cc1 | – | – | – | – | – | · | ·
Cc1ccc(/C=N/NC(=O)c2ccc3ccccc3c2)s1 | 41 | – | – | – | 68 | 32 | 73
CC(=O)N/C(=C/C(C)C)c1ccccc1 | – | – | – | – | – | · | ·
COc1ccc(C(=O)Nc2ccccc2)cc1NC(=O)c1cccs1 | 54 | – | – | – | 51 | 45 | 74
O=C(NC1CC2CCCC(C1)N2CC(=O)N1CCCc2ccccc21)C1CCCCC1 (stereo not drawn) | – | – | – | – | – | · | ·
COc1ccc(-c2cc3nc(-c4ccccc4)cc(N4CCCC(O)C4)n3n2)cc1 (stereo not drawn) | 42 | – | – | – | – | 34 | ·
Cc1cc(-c2nnc(SCC(=O)Nc3ccccc3)n2C)no1 | 54 | – | – | – | – | – | ·
NS(=O)(=O)c1ccc(O)c(NC(=O)c2ccc([N+](=O)[O-])o2)c1 | – | – | – | – | – | · | ·
O=C(Nc1ccccc1)c1ccccc1NC(=O)[C@H]1CCCC[C@H]1C(=O)O | – | – | – | – | – | · | ·
COc1ccc(C(=O)COC(=O)C2CCCN2C(=O)C23CC4CC(CC(C4)C2)C3)cc1 (stereo not drawn) | 44 | – | – | – | – | 33 | ·
Clc1ccc(OCCn2cnc3ccccc32)cc1 | – | – | – | – | – | · | ·
Cc1nnc(NC(=O)CCn2c(=O)oc3ccc(Cl)cc32)s1 | – | – | – | – | – | · | ·
O=C(Nc1cccc(S(=O)(=O)N2CCCCC2)c1)c1ccc([N+](=O)[O-])o1 | 46 | – | – | – | – | – | ·
CC(C)Nc1ncnc2ccc(Br)cc12 | – | – | – | – | – | · | ·
CCOc1ccccc1NC(=O)/C(C#N)=C/c1c(C)nn(-c2ccccc2)c1Cl | – | – | – | – | – | · | ·
O=c1oc(-c2cccs2)nc2c1cnn2-c1ccccc1 | 47 | – | – | – | 51 | 34 | 47
CC1CCCCN1C(=S)NC(=O)c1cc(Br)ccc1Cl (stereo not drawn) | 41 | – | – | – | 54 | 44 | 50
CCOc1cc(C=O)c(Br)cc1OC1CCCC1 | 40 | – | – | – | – | – | ·
Cc1cc(C(=O)N/N=C/c2ccc([N+](=O)[O-])s2)n[nH]1 | – | – | – | – | – | · | ·
Cc1nonc1C(=O)N1CCCC(Nc2ccc(C(C)C)cc2)C1 (stereo not drawn) | – | – | – | – | – | · | ·
Oc1cccc(Nc2nc(-c3ccccc3)nc3ccccc23)c1 | 59 | – | – | – | 82 | 56 | 54
Cc1cc(C(F)(F)F)n2nc(C(=O)O)c(Cl)c2n1 | – | – | – | – | – | · | ·
Cc1ccc(/C=N/NC(=O)c2ccc3c(c2)OCCO3)s1 | 44 | – | – | – | 59 | – | 65
